eIF4E-4G inh: blocks eIF4E binding to eIF4G | P63073+Q04637 | 220,000 tested, 0.37% active | TR-FRET eIF4E-eIF4GI(517-606) binding, 2 h | inhibition, % at 21.7 µM;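 active = inhibition above about 30%, limit read from the data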;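 note: 0% = full FRET control wells and 100% = background wells lacking eIF4GI fragment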
MLLE-PAM2 inh: inhibitors of microRNA-mediated deadenylation, human PABP1 MLLE binding; inhibition, % at 20 µM; AID 588489; 360,000 tested, 0.36% active; GST-MLLE / FITC-PAM2 fluorescence polarization; in the data active = inhibition above about 35%, passing the limit was not always enough;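 note: plate controls were DMSO wells with GST-MLLE for no effect and wells lacking GST-MLLE protein for full effect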
PERK inhibitor: human PERK inhibition, primary cell-based screen. CHO PERK-DD fusion, SEAP luminescence translation reporter. inhibition, % at 5.6 µM. 220,000 tested, 0.17% active. AID 1416;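 active = inhibition above the mean inhibition of all tested compounds plus 3 SD, set separately per screening campaign, cut at about 2.9% in these data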;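 note: PERK kinase domain activated by AP20187 dimerizer at 100 nM; 0% = DMSO with dimerizer and 100% = rapamycin at 8.4 µM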
eIF4H inh: inhibitors of RNA binding by human eIF4H | AID 2012 | eIF4H fluorescence polarization binding assay | Q15056 | inhibition, % at 35 µM | 290,000 tested, 0.94% active;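 note: calls also rest on retests at 20 µM and on dose response follow-up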
PfM18AAP inh-1: PfM18AAP enzyme inhibition. recombinant PfM18AAP, H-Glu-NHMec fluorogenic cleavage. inhibition, % at 7.35 µM. 290,000 tested, 1.2% active;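 active = inhibition above the campaign mean inhibition over all tested compounds plus 3 SD, cut at about 28% in these data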;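 note: 0% = plate median of test compound wells and 100% = 2 mM ZnCl2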
PABP FP inh: PABP-poly(A) binding inhibition; P11940; PABP-poly(A) RNA binding, fluorescence polarization; inhibition, % at 35 µM; 290,000 tested, 1% active; AID 2014;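 note: calls also rest on retests at 20 µM and on dose response follow-up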
PfM18AAP inh-2: PfM18AAP inhibition, confirmation | AID 2170 | 2,400 tested, 28% active | inhibition, % at 7.35 µM | recombinant PfM18AAP, H-Glu-NHMec fluorogenic cleavage | shares compounds with PfM18AAP inh-1;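 active = mean inhibition over replicate wells above the hit cutoff set for the earlier primary screen, cut at about 29% in these data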;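 note: 0% = median of test compound wells and 100% = 2 mM ZnCl2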
CTSL1 counter: Cathepsin L (human) inhibition, confirmation | purified cathepsin L1, Z-Leu-Arg-MCA fluorescence | 2,400 tested, under 10 active | AID 2178 | inhibition, % at 5.96 µM | shares compounds with PfM18AAP inh-1;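 active = average inhibition across replicates above the hit cutoff set in the earlier primary screen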;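 note: 0% = median of test compound wells and 100% = Z-Phe-Ala-diazomethylketone 1 µM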
Target sequence (P07711 whole entry, looked up): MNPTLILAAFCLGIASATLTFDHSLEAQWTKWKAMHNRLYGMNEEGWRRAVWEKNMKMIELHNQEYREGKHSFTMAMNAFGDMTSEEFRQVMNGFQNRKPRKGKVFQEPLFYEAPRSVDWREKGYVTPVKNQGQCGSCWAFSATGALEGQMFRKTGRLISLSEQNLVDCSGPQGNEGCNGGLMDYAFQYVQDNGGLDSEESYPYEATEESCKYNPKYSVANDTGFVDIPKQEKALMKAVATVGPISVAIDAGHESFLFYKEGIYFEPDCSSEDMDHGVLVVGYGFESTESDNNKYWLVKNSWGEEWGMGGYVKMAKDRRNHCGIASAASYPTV
Starred values were filed as active, the others as inactive; i = inactive; ? = inconclusive; . = not tested or not shown; [ ] = remark or other dose. Rows were chosen to be rich in hits. Some 2.4% of all compounds tested hit in one or more screens of this group. Unless noted, the rule behind the calls is not given here.

SMILES	eIF4E-4G inh	MLLE-PAM2 inh	PERK inhibitor	eIF4H inh	PfM18AAP inh-1	PABP FP inh	PfM18AAP inh-2	CTSL1 counter
C/C(=N\NC(=O)CC#N)c1ccc(Oc2ccccc2)cc1	2	-4	0	-2	33*	-2	-28	2
CCC1(CC)C(=O)C(C)(C)C(=O)OC1c1cccs1 (centres undefined)	-5	2	1	17	10	-1	.	.
O=C(Nn1cnnc1)c1cc2cc(Br)ccc2oc1=O	2	4	1	-5	34*	9	25	3
CCOC(=O)C1=C(O)/C(=C\c2ccc(CNC(=O)C(=O)Nc3ccc(C)c(C)c3)o2)N=C1C	2	.	0	?	9	?	.	.
O=C1c2cccnc2C(=O)N1CO	-2	-7	1	-4	-7	-12	.	.
NNc1nc2cc3c(cc2s1)OCCO3	.	-31	.	0	52*	-7	9	-5
Cc1oc(C)c2c(=O)ccc3c(c12)OC(N)=C(C#N)C3c1ccccc1 (centres undefined)	2	-51	0	78	22	-5	.	.
O=c1c2ccccc2c(=O)n(-c2ccccc2)n1-c1ccccc1	.	-2	.	.	.	.	.	.
COc1ccccc1CC(=O)NCC1CCCO1 (centres undefined)	4	9	.	-5	.	8	.	.
Cc1ccc(CSCC(=O)N/N=C/c2cccc(OC3CSC3)c2)cc1	1	5	1	-3	-4	-3	.	.
Cc1ccc(C(=O)Nc2ccc(Br)cc2)cc1S(=O)(=O)Nc1ccccn1	3	-5	0	-4	-2	-10	.	.
c1ccc(COc2ncnc3c2ncn3CCCNCC(c2ccccc2)c2ccccc2)cc1	.	-7	.	.	.	.	.	.
CN(C)c1ccc(C2Nc3cccc4cccc(c34)N2)cc1	.	-42	.	7	37*	2	-11	-5
CC(C)(C)c1cc(-c2n[nH]c(=S)n2-c2ccc(Cl)cc2)n[nH]1	6	-8	0	-1	-1	2	.	.
CN(C)c1ccc(/C=N/Nc2ccc(-n3ccnc3)nn2)cc1	-1	3	-1	0	34*	19	-39	8
O=C(CSc1ccc2ccccc2c1)Nn1cnnc1	-10	-3	1	-3	65*	1	51*	0
CCOc1ccc(C(=S)N2CCOCC2)cc1OC	2	21	0	0	-2	-3	.	.
COC(=O)CN(C#N)c1nc(NC(C)C)nc(NC(C)C)n1	1	4	1	-15	1	10	.	.
COc1ccc(NC(=O)n2nc(OC(=O)c3cccs3)cc2N)cc1	-3	-4	1	-8	50*	-9	5	-17
Cc1c(Cl)cccc1NC(=O)c1ncn[nH]1	-2	-2	0	-3	37*	0	36*	0
Cc1cccc(C)c1NC(=O)[C@@]1(CC(=O)O)CC(/C=C/c2ccccc2)=NO1	.	2	.	-19	-11	-11	.	.
CC1CCc2c(sc(NC(=O)CCC(=O)O)c2C(=O)NC2CC2)C1 (centres undefined)	.	40*	.	-8	41*	9	-1	-5
CCc1nnc(NC(=O)CCC(=O)NC2CCCCCC2)s1	.	14	.	10	5	1	.	.
CCCC(=O)N(c1ccc2oc(=O)sc2c1)S(=O)(=O)c1ccccc1	-1	19	1	0	33*	0	-18	-1
O=C1CSC(=S)N1/N=C/c1cccnc1	-6	43*	0	-8	35*	-2	11	0
SMILES	eIF4E-4G inh	MLLE-PAM2 inh	PERK inhibitor	eIF4H inh	PfM18AAP inh-1	PABP FP inh	PfM18AAP inh-2	CTSL1 counter
COc1ccccc1-n1nnnc1SCC(=O)N1CCCC1=O	.	-2	.	21	-2	1	.	.
O=C(CCSc1ccc(Cl)c(Cl)c1)NC12CC3CC(CC(C3)C1)C2	-11	6	1	-1	-10	5	.	.
NC(=O)CC(NC(=O)c1ccccc1)c1ccc(NCCCN2CCCC2=O)c([N+](=O)[O-])c1 (centres undefined)	.	-7	.	25	3	17	.	.
O=C(NNc1cc(Cl)cc(Cl)c1)c1cccs1	0	11	1	3	37*	1	33*	2
O=C(NC1CCCCCC1)c1ccc[nH]c1=S	-4	20	0	3	53*	-6	0	0
CN(CC(=O)Nn1cnnc1)S(=O)(=O)c1cc(Cl)ccc1Cl	0	1	1	-6	44*	-9	45*	3
COc1ccc(C[C@](C)(N)C(=O)O)cc1OC	.	-2	.	.	.	.	.	.
Nc1ncn(C(=O)c2ccco2)n1	-5	-1	1	-2	45*	-10	51*	1
Cc1ccc2nsnc2c1NS(=O)(=O)c1c(C)ccc2nsnc12	.	9	0	6	6	4	.	.
Cc1ccc(NS(=O)(=O)c2cc(NC(=O)c3ccc4c(c3)NC(=O)CS4)ccc2Cl)c(C)c1	5	18	0	-5	32*	-6	-24	-10
COc1ccc(-n2cc(-c3ccc(OC)c(OC)c3)[nH]c2=S)cc1	-3	21	1	1	41*	1	4	10
Cc1sc(NC(=O)C2CCCCC2C(=O)O)c(C(N)=O)c1C (centres undefined)	1	6	1	-6	36*	-7	-56	-1
CC(C)(C)C(=O)CNS(=O)(=O)c1ccc(S(=O)(=O)NC2CC2)cc1	.	3	.	-6	-4	1	.	.
O=C(NCc1ccccn1)C(=O)N/N=C/c1ccc2c(c1)OCO2	-1	-8	1	1	37*	-1	-25	7
Cc1ccc(S(=O)(=O)N2CCOCC2)cc1NC(=O)COC(=O)CSc1ccc(Br)cc1C	-15	-12	1	-7	1	-6	.	.
Cn1c(-c2cccc3ccccc23)n[nH]c1=S	18	-49	1	-12	37*	-5	-12	-7
O=C(CSc1ncn[nH]1)N1N=C(c2ccc(Cl)cc2)CC1c1ccco1 (centres undefined)	4	18	0	-9	42*	28	-7	-1
Cc1ccc(COC(=O)c2ccc3ccccc3n2)cc1	.	2	.	-14	-1	-8	.	.
O=C1NC(=O)C2(N1)C(=O)c1cccc3cccc2c13 (centres undefined)	.	i	.	.	.	.	.	.
Oc1cccc(NC(=S)Nc2ccccc2)c1	-9	16	1	-3	22	11	-47	2

High-throughput results: PubChem, several laboratories
